# The list is not random: actives were taken first. Their share in the collection is about 6.6%.
# PTAP TSG101 blk – blocks PTAP/TSG101 interaction to inhibit HIV-1 budding | Q99816 | Fluorescence polarization, FITC-PTAP peptide / Tsg101 binding | Potency, µM (doses to about 115 µM), actives largely listed as inhibitors | 340,000 tested, under 10 active; active = well fitted inhibition curve with a large enough effect in the main read-out, with a control signal flat, not every such curve was filed as active; inconclusive = small, poorly fitted or top-dose-only effect, or effect the other way, or a change in a side signal; inactive = no such curve, though single readings can be large or run the other way
# Target sequence (Q99816 whole entry, looked up): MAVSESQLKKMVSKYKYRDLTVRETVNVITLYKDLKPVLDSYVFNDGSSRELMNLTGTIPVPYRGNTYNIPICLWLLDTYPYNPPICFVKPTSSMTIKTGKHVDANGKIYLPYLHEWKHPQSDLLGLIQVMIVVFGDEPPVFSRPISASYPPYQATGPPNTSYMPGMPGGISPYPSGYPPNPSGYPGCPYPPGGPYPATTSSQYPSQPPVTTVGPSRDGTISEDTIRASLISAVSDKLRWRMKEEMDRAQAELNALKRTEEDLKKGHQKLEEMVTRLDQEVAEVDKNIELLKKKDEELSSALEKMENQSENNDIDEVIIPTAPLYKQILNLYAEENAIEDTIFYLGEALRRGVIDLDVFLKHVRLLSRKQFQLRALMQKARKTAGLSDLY
#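 Fluorescence polarization binding of Tsg101 binding domain (10 uM final) to FITC-labeled PTAP peptide (50 nM final) in HEPES pH 7.5 buffer with NaCl, Tween 20, EDTA, TCEP. Compounds added before peptide; binding 20 min at RT.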
# MCF10A rerep – DNA re-replication induction in MCF 10a cells; MCF 10A DNA re-replication, Hoechst nuclear intensity, 48 h; Potency, µM (top dose mostly 46.1 µM), actives largely listed as activators; 350,000 tested, 2.9% active; also: nearly all actives have a fitted effect of over 50% in size
# KB-3-1 cytotox – kills parental KB-3-1 adenocarcinoma cells; AID 1347075; 400,000 tested, 1.4% active; Potency, µM (doses to about 46.1 µM), usual class: cytotoxic; KB-3-1 viability, CellTiter-Glo ATP luminescence, 72 h; also: nearly all actives have a fitted effect of over 60% in size
#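 Cytotoxicity in the drug-sensitive parental line KB-3-1 was scored as loss of CellTiter-Glo luminescence following 72 h incubation with compound. Values come from curve fitting of normalized concentration-response data.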
# RGS4 inhibitor – inhibitors of human regulator of G protein signaling 4. P49798. Transcreener GDP fluorescence polarization, RGS4-accelerated GTP hydrolysis. Potency, µM (top dose mostly 114 µM), hits mostly inhibitors. 390,000 tested, 0.039% active; also: nearly all actives have a fitted effect of over 75% in size
#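 MLSMR compounds (23 nl, pin-transferred) preincubated 10 min at room temperature with a 500nM (2x) first reagent, then RGS4 at 900nM (2x) plus Transcreener GDP mix added; fluorescence polarization (620/688 nm) read before and after 90 min at 30 °C.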
# SW480 rereplic – induces DNA re-replication in SW480 colon adenocarcinoma cells; SW480 DNA re-replication, Hoechst DNA content imaging, 48 h; Potency, µM (series often up to 46.1 µM), actives largely listed as activators; 340,000 tested, 1.8% active; AID 624297; also: nearly all actives have a fitted effect of over 55% in size
#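 Per well, 250 cells were exposed to pinned compound for 48 hr. Nuclear DNA was visualised with Hoechst (40 min, 37 C) and total object intensity recorded by fluorescence scanning.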
# KB-V1 MDR tox – kills drug-selected multidrug resistant KB-V1 cells. KB-V1 MDR cells viability, CellTiter-Glo, 72 h. Potency, µM (highest dose often 46.1 µM), hits mostly cytotoxic. 400,000 tested, 3.4% active. AID 1347076; also: nearly all actives have a fitted effect of over 60% in size
#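 In this primary screen, KB-V1 cells overexpressing P-gp are incubated with library compounds (lowest to highest concentration) for 72 h at 37 degrees C before a luminescent ATP viability read.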
# Hits are given with their value; - = inactive; ? = inconclusive; . = no result shown; [ ] = remark or other dose. Unless noted, calls follow the shape of the dose curve; as a rule, active = well fitted curve in the direction sought with a large enough effect; inconclusive = small, poorly fitted or top-dose-only effect, or another doubt; inactive = no such curve, though single readings can be large; an effect the other way counts as inactive or inconclusive.
SMILES,PTAP TSG101 blk,MCF10A rerep,KB-3-1 cytotox,RGS4 inhibitor,SW480 rereplic,KB-V1 MDR tox
Cc1ccc(OCC(=O)NCC2(N3CCOCC3)CCCCC2)cc1C,.,.,.,-,.,.
CN(c1ccccc1)S(=O)(=O)c1ccc(Cl)c(C(=O)OCC(=O)c2c(N)n(C)c(=O)n(C)c2=O)c1,-,?,-,-,-,?
COc1ccc(-n2c(=O)c3sc4ccccc4c3n(Cc3ccccc3C)c2=O)cc1OC,.,.,-,-,.,-
CC1CCN(C(=O)CCN2C(=O)/C(=C/c3cccs3)SC2=S)CC1,-,23µM,?,-,5.8µM,?
Cc1ccc2nc(-c3ccc(NS(=O)(=O)c4ccc(F)c(F)c4)cc3)sc2c1,-,10.3µM,-,-,?,-
COc1cccc(CN2C(=O)c3ccccc3Sc3ccc(C(=O)NCCc4ccc(Cl)cc4)cc32)c1,.,.,.,-,.,.
CC(=O)c1c(C)[nH]c(C(=O)OCC(=O)Nc2cccc(S(=O)(=O)N3CCCC3)c2)c1C,-,-,2.3µM,-,-,?
CC(C)(C)N(Cc1ccc2c(c1)OCO2)C(=O)/C=C\S(=O)c1ccccc1 (stereo unspecified),-,10µM,?,-,9.2µM,-
CC1CCC(N2CC(=O)N(C3CCCCC3)C(c3ccc(Cl)cc3)C2=O)CC1 (stereo unspecified),.,.,.,-,.,.
Cc1cccc(CN2C(=O)[C@H]3Cc4c([nH]c5ccccc45)C(C)(C)N3C2=O)c1,-,16.4µM,?,-,?,?
COc1ccc(C(=O)c2ccccc2C(=O)c2ccccc2)cc1,-,-,-,-,-,18µM
CCOC(=O)N1CCN(CC(=O)Nc2c(C(=O)OC)[nH]c3ccccc23)CC1,-,5.8µM,-,-,-,?
COc1ccc(-c2nc(N3CCN(S(=O)(=O)c4ccc(F)cc4)CC3)c3ccccc3n2)cc1,.,.,.,-,.,.
COc1ccc(CNc2cc(C)ccc2C)c(OC)c1OC,-,-,-,-,-,15µM
CCOC(=O)c1ccc(OCC(=O)c2ccc(O)cc2O)cc1,-,-,-,-,-,-
CCOC(=O)c1c(NC(C)=O)c2c3c(sc2n1Cc1cccc(Cl)c1)CCCC3,.,.,.,-,.,.
CCOC(=O)c1ccc(NC2=CC(c3ccc(F)cc3)N(c3ccc(C(=O)OCC)cc3)C2=O)cc1 (stereo unspecified),.,.,-,-,.,-
CCCc1cc(=O)[nH]c(SCC(=O)c2cc(C)n(CC(F)(F)F)c2C)n1,-,-,-,-,-,16.4µM
O=C(Nc1ccccc1)C(Cc1ccccc1)N1Cc2ccccc2C1=O (stereo unspecified),.,.,.,-,.,.
Cc1ccc2cccc(OCCOCCOc3ccccc3Br)c2n1,-,-,-,-,?,?
COc1ccccc1C(=O)Nc1ccc2c(c1)CN(C(=O)CSC)CC2,-,12µM,26µM,-,?,-
O=C1C(=Cc2cccn2-c2ccccc2)C(=O)c2ccccc21,-,-,-,-,18µM,-
O=C(CNCC1CCCO1)Nc1ccccc1N1CCCCCC1 (stereo unspecified),-,-,-,-,-,6.5µM
CC(C)CC(N)c1csc(Nc2ccc(C(F)(F)F)cn2)n1 (stereo unspecified),.,.,?,.,.,16.4µM
CC(C)CCOC(=O)C[N+](C)(C)CCOC1CC2CCC1(C)C2(C)C (stereo unspecified),-,16µM,-,-,-,-
SMILES,PTAP TSG101 blk,MCF10A rerep,KB-3-1 cytotox,RGS4 inhibitor,SW480 rereplic,KB-V1 MDR tox
O=C(O)c1cccc(NC(=S)NC(NC(=O)c2ccccc2[N+](=O)[O-])C(Cl)(Cl)Cl)c1 (stereo unspecified),-,-,-,-,-,-
CCCCN(C)c1nnc(NC(=O)Nc2cccc(C(C)=O)c2)s1,.,.,?,-,.,-
CC(=O)c1ccc(NC(=O)c2cc(-c3ccc(Cl)c(Cl)c3)on2)cc1,.,.,-,-,.,?
COc1cc(-c2noc(-c3ccc(NCC4CCCO4)c([N+](=O)[O-])c3)n2)cc(OC)c1OC (stereo unspecified),.,.,-,-,.,-
CCCOc1ccc2c(c1)C(=NN=C(N)N)c1cc(OCCC)ccc1-2,-,?,?,-,18µM,?
CCOc1ccc(-c2noc(CCC(=O)O)n2)cc1,-,?,-,-,4.11µM,-
